Results from PubChem BioAssay.
Calls of active or inactive are those of the source. Unless noted, no rule for the calls is given here.

Legend:
[1] = A549 cell viability effects, profiling panel, calcein-AM fluorescence, 48 h, basal (AID 1162); details: higher = more signal; also: test concentration not given here
[2] = adipocyte viability effects, profiling panel, cell-based, 3T3-L1 adipocytes, calcein-AM fluorescence, 48 h, basal (AID 1163); details: 3T3-L1 adipocytes viability, higher = more signal; also: test concentration not given here
[3] = HepG2 cell viability effects, profiling panel, calcein-AM fluorescence, 48 h, basal (AID 1164); details: higher = more signal; also: test concentration not given here
[4] = MM1S cell viability effects, profiling panel, calcein-AM fluorescence, 48 h, basal (AID 1165); details: higher = more signal;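 also: viability of MM1S multiple myeloma cells under basal unstimulated conditions; test concentration not given here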
[5] = basal RPMI8226 viability, no added stimulus, profiling panel, cell-based, calcein-AM fluorescence, 48 h, PK04 Diversity Set (AID 1166); details: RPMI8226 myeloma viability, higher = more signal;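 also: cells grown under basal conditions without added stimulus; test concentration not given here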
[6] = basal HepG2 mitochondrial membrane potential changes, profiling panel, cell-based, JC-1 fluorescence, 24 h, 100 nL compound (AID 1167); details: higher = more signal; also: test concentration not given here
[7] = basal 3T3-L1 adipocyte mitochondrial potential changes, profiling panel, cell-based, JC-1 fluorescence, 3T3-L1 adipocytes, 24 h, 100 nL compound (AID 1168); details: JC-1 mitochondrial fluorescence, higher = more signal, called active from +8 up or from −8 down; also: test concentration not given here
[8] = basal RPMI8226 mitochondrial membrane potential changes, profiling panel, cell-based, JC-1 fluorescence, 24 h, 100 nL compound (AID 1169); details: RPMI8226 myeloma, JC-1 mitochondrial potential fluorescence, higher = more signal; also: test concentration not given here
[9] = basal MM1S mitochondrial membrane potential changes, profiling panel, cell-based, JC-1 fluorescence, 24 h, 100 nL compound (AID 1170); details: higher = more signal; also: test concentration not given here
[10] = A549 lung cancer cell viability effects, profiling panel, resazurin fluorescence, 24 h, PK04 Diversity Set (AID 1171); details: higher = more signal, called active from +8 up or from −8 down; also: test concentration not given here
[11] = HepG2 liver cancer cell viability effects, profiling panel, resazurin fluorescence, 24 h, PK04 Diversity Set (AID 1172); details: higher = more signal; also: test concentration not given here
[12] = basal S. cerevisiae growth modulation, no modifier, primary screen, OD600, strain BY4716, 24 h, basal condition (AID 1173); details: OD600, 24 h, higher = more signal, called active from +8 up or from −8 down
[13] = MM1S myeloma cell viability, profiling panel, resazurin fluorescence, basal, 24 h, PK04 Diversity Set (AID 1174); details: higher = more signal, called active from +8 up or from −8 down;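 also: MM1S multiple myeloma cell line; test concentration not given here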
[14] = target: Dihydroorotate dehydrogenase (quinone), mitochondrial (Plasmodium falciparum (isolate 3D7)) (UniProt Q08210); assay: PfDHODH enzyme inhibitors, primary screen, biochemical, C-terminal His tag, absorbance 600 nm (AID 1175); details: DCIP absorbance 600 nm, higher = more signal, called active from +8 up or from −8 down;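 also: recombinant parasite enzyme with a five histidine tag at its C terminus; test concentration not given here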
Dihydroorotate dehydrogenase (quinone), mitochondrial (Plasmodium falciparum (isolate 3D7)), sequence (Q08210 whole entry, looked up): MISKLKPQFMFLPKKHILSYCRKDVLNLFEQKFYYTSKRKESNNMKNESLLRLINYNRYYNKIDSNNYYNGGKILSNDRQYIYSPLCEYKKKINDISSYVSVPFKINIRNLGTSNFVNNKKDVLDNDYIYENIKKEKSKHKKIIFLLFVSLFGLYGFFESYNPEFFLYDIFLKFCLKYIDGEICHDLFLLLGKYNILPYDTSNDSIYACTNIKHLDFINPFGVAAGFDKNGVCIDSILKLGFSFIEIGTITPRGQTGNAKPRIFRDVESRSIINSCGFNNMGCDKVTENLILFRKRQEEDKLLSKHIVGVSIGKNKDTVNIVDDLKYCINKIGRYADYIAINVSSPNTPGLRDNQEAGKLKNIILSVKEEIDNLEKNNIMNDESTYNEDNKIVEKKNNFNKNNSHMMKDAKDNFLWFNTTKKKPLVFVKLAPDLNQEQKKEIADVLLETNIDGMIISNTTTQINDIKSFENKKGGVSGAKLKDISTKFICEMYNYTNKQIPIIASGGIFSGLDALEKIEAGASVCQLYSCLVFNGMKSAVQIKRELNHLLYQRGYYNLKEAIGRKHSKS

[15] = P. aeruginosa biofilm formation inhibitors, primary screen, strain PAO1, LB-PBS medium, absorbance 600 nm (AID 1176); also: test concentration not given here; details: P. aeruginosa PAO1 growth/biofilm, A600, 12 h; higher = more signal
[16] = S. cerevisiae RM11-1a growth modifiers, primary screen, strain RM11-1a, OD600, basal, 24 h (AID 1177); details: OD600, 24 h, higher = more signal, called active from +8 up or from −8 down;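 also: cultures grown under basal conditions with no added stressor; test concentration not given here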
[17] = E. coli acrAB mutant growth effects, primary screen, E. coli filamentation inducers, strain DRC39, OD650, 24 h (AID 1178); details: higher = more signal, called active from +8 up or from −8 down;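 also: growth measured as culture turbidity by optical density at 650 nm; test concentration not given here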
[18] = E. coli acrAB mutant growth effects, primary screen, E. coli filamentation inducers, strain DRC39, OD650, 48 h (AID 1179);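 also: screen aims at cell division blockers that make cells filament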; details: E. coli DRC39 delta-acrAB growth, higher = more signal, called active from +8 up or from −8 down
[19] = RPMI8226 myeloma cell viability, profiling panel, resazurin fluorescence, basal, 24 h, PK04 Diversity Set (AID 1180); details: higher = more signal;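 also: RPMI8826 multiple myeloma cell line at 5000 cells per well; test concentration not given here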
[20] = target: E3 ubiquitin-protein ligase XIAP (Homo sapiens) (UniProt P98170); assay: XIAP binders, primary screen, biophysical, small-molecule microarray, fluorescence 635 nm (AID 1181); details: small-molecule microarray binding, higher = more signal;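 also: score merges 667 nm emission and signal to noise over triplicate slides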
E3 ubiquitin-protein ligase XIAP (Homo sapiens), sequence (P98170 whole entry, looked up): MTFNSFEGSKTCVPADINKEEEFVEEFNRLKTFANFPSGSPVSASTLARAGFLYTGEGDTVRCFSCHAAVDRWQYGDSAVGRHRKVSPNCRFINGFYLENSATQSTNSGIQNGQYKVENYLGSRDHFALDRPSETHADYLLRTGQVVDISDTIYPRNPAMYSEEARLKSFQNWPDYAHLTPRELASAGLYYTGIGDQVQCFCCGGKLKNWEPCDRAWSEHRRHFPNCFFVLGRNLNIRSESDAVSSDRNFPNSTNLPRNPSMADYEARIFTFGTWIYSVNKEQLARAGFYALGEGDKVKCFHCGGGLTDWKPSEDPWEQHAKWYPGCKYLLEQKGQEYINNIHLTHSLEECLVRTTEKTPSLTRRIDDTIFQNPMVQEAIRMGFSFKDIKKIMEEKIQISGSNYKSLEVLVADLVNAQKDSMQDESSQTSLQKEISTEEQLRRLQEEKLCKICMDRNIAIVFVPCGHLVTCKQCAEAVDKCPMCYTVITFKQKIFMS

Compound	z-score [1]	z-score [2]	z-score [3]	z-score [4]	z-score [5]	z-score [6]	z-score [7]	z-score [8]	z-score [9]	z-score [10]	z-score [11]	z-score [12]	z-score [13]	composite z-score [14]	z-score [15]	z-score [16]	z-score [17]	z-score [18]	z-score [19]	composite z-score [20]
CO[C@@H]1C=CCC(=O)N[C@@H](C)C(=O)OC[C@@H](OC)[C@H](C)CCCC(=O)OC[C@H]1C	0.942	-0.226	-0.0306	0.188	-0.0539	-0.0819	0.225 (inactive)	0.236	-0.392	0.471 (inactive)	0.287	-0.445 (inactive)	0.719 (inactive)	-1.38 (inactive)	-0.479 (inactive)	-0.935 (inactive)	0.853 (inactive)	0.174 (inactive)	1.58	-0.269
CC(C)=CCCC(C)=CCON=C1C[C@@H](O)[C@@H](O)[C@@H]2[C@@H]3C(=O)N(C4CCCCC4)C(=O)[C@@H]3CC[C@@H]12	-0.972	-0.345	-1.14	-2.39	-1.36	-1.64	-1.22 (inactive)	-0.258	-0.859	0.023 (inactive)	-0.199	-0.81 (inactive)	-0.454 (inactive)	-0.42 (inactive)	0.565 (inactive)	-0.709 (inactive)	0.0915 (inactive)	-0.742 (inactive)	-0.51	0.0905
COC(=O)[C@@H]1CC[C@H](C)[C@@H](c2ccc(C)cc2)N1C(=O)c1ccc(C=NOCC[C@@H]2C=C[C@H](OC(C)=O)[C@@H](COC(C)=O)O2)cc1	-0.521	0.556	-1.13	-0.958	-1.32	-0.674	-1.67 (inactive)	0.682	-0.136	0.154 (inactive)	-0.574	1.76 (inactive)	-0.761 (inactive)	1.16 (inactive)	0.888 (inactive)	1.98 (inactive)	0.667 (inactive)	-0.62 (inactive)	-0.337	-0.291
CCOC(=O)[C@H](CC(C)C)NC(=O)CCC1CC(OC(=O)NCc2ccc3c(c2)OCO3)CC2(CCCC(COC(=O)NCc3cccc(C(F)(F)F)c3)O2)O1 (stereo not given in full)	0.112	0.214	-0.503	0.0777	-3.36	1.85	-0.176 (inactive)	0.525	-0.412	-0.175 (inactive)	-0.54	0.3 (inactive)	0.639 (inactive)	0.0645 (inactive)	-0.0691 (inactive)	0.683 (inactive)	-0.718 (inactive)	-0.0974 (inactive)	0.328	-0.148
CCCCc1nc2c(c3c1C[C@H](C)OC3)CN(CCOc1ccccc1)CC2	1.71	0.734	0.681	0.039	-0.657	1.76	0.494 (inactive)	0.539	0.568	-0.682 (inactive)	-0.492	-3.28 (inactive)	0.422 (inactive)	-0.845 (inactive)	1.1 (inactive)	-1.49 (inactive)	1.18 (inactive)	-0.908 (inactive)	0.386	0.437
CC(C)CON=C1C[C@@H](O)[C@@H](O)[C@@H]2[C@@H]3C(=O)N(C[C@@H]4CCCO4)C(=O)[C@@H]3CC[C@@H]12	0.18	-0.149	-0.622	-0.61	-0.923	-0.49	0.977 (inactive)	-0.258	-0.0595	0.266 (inactive)	-0.192	0.526 (inactive)	0.22 (inactive)	-0.223 (inactive)	0.152 (inactive)	-0.541 (inactive)	0.276 (inactive)	0.663 (inactive)	1.15	-0.266
CO[C@H]1COC(=O)[C@H](C)NC(=O)[C@@H](C)COC(=O)[C@H]2CCCN2C(=O)CC=C[C@H]1C	-0.622	-0.321	-0.0694	-0.151	0.353	0.132	-0.658 (inactive)	-0.0639	-1.01	-0.463 (inactive)	-0.384	-0.739 (inactive)	0.0177 (inactive)	-2.21 (inactive)	-0.655 (inactive)	-0.382 (inactive)	0.491 (inactive)	0.206 (inactive)	-0.65	-0.354
C[C@@H](c1ccccc1)N1C(=O)[C@H]2[C@H]3[C@H](O)[C@H](O)CC(=NO[C@@H]4O[C@H](CO)[C@@H](O)[C@H](O)[C@H]4O)[C@@H]3CC[C@H]2C1=O	-0.57	0.698	-0.943	0.21	-0.253	-0.688	0.418 (inactive)	-0.206	-0.189	-0.644 (inactive)	-0.416	0.0492 (inactive)	-0.671 (inactive)	-0.337 (inactive)	0.14 (inactive)	-0.294 (inactive)	-0.403 (inactive)	0.334 (inactive)	-0.361	-0.254
CC(C)CON=C1[C@H]2CCn3c(=O)n(Cc4cc5c(cc4Cl)OCO5)c(=O)n3[C@H]2[C@H](O)[C@@H]2O[C@H]12	-1.37	0.719	-0.0623	-0.053	-0.62	-0.0638	-0.443 (inactive)	0.207	-0.354	-0.647 (inactive)	-0.274	-0.761 (inactive)	-0.302 (inactive)	-2.76 (inactive)	-1.4 (inactive)	-0.471 (inactive)	0.42 (inactive)	-1.6 (inactive)	-0.241	-0.0773
C[C@H](ON=C1[C@H]2CCn3c(=O)n(-c4ccccc4)c(=O)n3[C@H]2[C@H](O)[C@@H]2O[C@H]12)c1cn([C@H](CO)Cc2ccccc2)nn1	-0.142	-0.443	0.115	-0.403	-0.533	-0.633	-1 (inactive)	-0.243	0.155	-0.16 (inactive)	-0.189	-0.145 (inactive)	-0.489 (inactive)	-1.29 (inactive)	0.0282 (inactive)	-1.09 (inactive)	0.571 (inactive)	0.223 (inactive)	-0.226	-0.106
Cn1c(=O)n2n(c1=O)[C@H]1[C@H](O)[C@@H]3O[C@@H]3C(=NOCc3ccccc3)[C@H]1CC2	0.102	-0.48	0.316	0.0846	-0.548	-0.141	-0.383 (inactive)	-0.0104	-0.338	-0.508 (inactive)	0.0287	0.0108 (inactive)	-0.189 (inactive)	-1.08 (inactive)	-0.0242 (inactive)	-0.186 (inactive)	-0.289 (inactive)	-0.265 (inactive)	-0.336	-0.222
CC(=O)OC[C@H]1OC(ON=CC[C@@H]2C=C[C@H](OC(C)=O)[C@@H](COC(C)=O)O2)[C@H](OC(C)=O)[C@@H](OC(C)=O)[C@@H]1OC(C)=O (stereo not given in full)	-0.49	-0.403	-1.12	-0.092	-0.878	0.0783	-2.76 (inactive)	-0.796	0.23	0.103 (inactive)	0.186	0.352 (inactive)	-0.919 (inactive)	-0.753 (inactive)	-0.0903 (inactive)	-0.618 (inactive)	0.938 (inactive)	0.583 (inactive)	0.169	0.0982
CC(C)CON=C1C[C@@H](O)[C@@H](O)[C@@H]2[C@@H]3C(=O)N(C(C)(C)C)C(=O)[C@@H]3CC[C@H]12	0.539	-0.519	-0.248	0.246	0.0151	-0.772	-0.697 (inactive)	-0.369	-0.465	-0.77 (inactive)	-0.184	0.528 (inactive)	-0.426 (inactive)	0.15 (inactive)	-0.613 (inactive)	-0.131 (inactive)	0.366 (inactive)	0.476 (inactive)	-0.246	-0.102
CON=C1[C@H]2CCn3c(=O)n(-c4ccccc4)c(=O)n3[C@H]2[C@H](O)[C@@H]2O[C@H]12	0.828	0.384	0.739	-0.211	0.483	-1.17	1.86 (inactive)	0.391	0.68	-0.378 (inactive)	0.348	-1.45 (inactive)	0.333 (inactive)	-0.984 (inactive)	0.335 (inactive)	-2.21 (inactive)	0.0966 (inactive)	-1.03 (inactive)	0.116	0.0159
C[C@@H]1CC[C@H]2C(=O)O[C@@H](Cc3ccccc3)CN2[C@H]1c1ccc(Br)cc1	0.442	0.185	0.828	-0.591	-0.323	-0.225	0.276 (inactive)	0.231	0.697	0.539 (inactive)	0.603	-1.06 (inactive)	0.656 (inactive)	0.245 (inactive)	-0.491 (inactive)	0.37 (inactive)	-0.402 (inactive)	-0.161 (inactive)	0.0066	0.0871
CC(CCN1CCc2nc(-c3ccccc3)c(-c3ccccc3)cc2C1)=NOC[C@@H](O)COCc1ccco1	1.53	-0.0838	2.01	-0.293	0.465	1.65	-0.278 (inactive)	1.09	-0.174	-0.684 (inactive)	-1.2	-2 (inactive)	-1.88 (inactive)	-0.727 (inactive)	-0.0417 (inactive)	0.358 (inactive)	0.943 (inactive)	1.14 (inactive)	-1.31	0.239
